# Experimental data reported in ChEMBL document CHEMBL3988442, “University of Dundee, Small-Polar-MMV Screening Library” (2021).
# Hit rate of the full screen: of about 48,000 compounds, about 13,000 (27%) showed an effect of 50% or more. The list shows a part of the results.
# Tested on: Wolbachia pipientis
# Assay: Anti-Wolbachia Cell-Based Screen
# Format: functional
# Parameters: scale not given: in the data most compounds retested in dose-response had high values
# Details: 5 µM
row,Structure (SMILES),Percent Effect
1,O=C(C[C@@H]1COC[C@H]2CN(C3CCCC3)C[C@@H]12)N1CCCCO1.O=C(O)C(F)(F)F,2.72%
2,Cc1c(C2CCCN(C(=O)Cc3ccccn3)C2)n2c(nc1=O)CCC2.Cl (stereo unspecified),-12.52%
3,CC(C)Nc1cc(N2CCCC3(CN(C)C(=O)O3)C2)ncn1 (stereo unspecified),-4.728%
4,CN(C)c1ccnc(N2CCC(NCCOc3ccccc3)CC2)n1,-8.661%
5,O=C(NC1CC1)N1CCCC2(CCCCN2)C1.O=C(O)C(F)(F)F (stereo unspecified),-8.648%
6,CCN(Cc1cccc(C)c1)Cc1nc2c(cnn2C)c(=O)[nH]1,145.1%
7,CCCN1CCC(c2nc3ccc(NCc4ccccc4)cn3n2)CC1.O=C(O)C(F)(F)F.O=C(O)C(F)(F)F,-22.92%
8,CC(C)c1nn(C)c(N(C)C)c1CNCC(O)c1cccc(F)c1 (stereo unspecified),133.5%
9,Cc1noc(C)c1CN1CCC[C@]2(C[C@@H](Oc3ccccn3)CO2)C1.O=C(O)C(F)(F)F.O=C(O)C(F)(F)F,-19.05%
10,COCCNC(=O)NCc1cc(-c2cccs2)n(C2CCCC2)n1,108.7%
11,Cc1cccc(C2(NC(=O)CCCn3cncn3)CCCC2)c1,-10.46%
12,O=C(c1nccc2ccccc12)N(Cc1ccco1)CC1CCCO1 (stereo unspecified),5.16%
13,CN1CCN(Cc2cn3c(n2)CN(C(=O)c2cccn2C)CC3)CC1.O=C(O)C(F)(F)F.O=C(O)C(F)(F)F,2.395%
14,COCC(=O)N1CCCC(c2cccc(-n3ccnc3)n2)C1 (stereo unspecified),83.17%
15,CCOc1ccccc1-n1c(C2CCC2)n[nH]c1=O,114.1%
16,CNS(=O)(=O)c1cccc(CNC(=O)c2c(C)nn(C)c2C)c1,-2.541%
17,c1cc(-c2noc([C@@H]3CCCN3CC3CC3)n2)cc(N2CCCC2)n1,1.663%
18,Cc1cccc(-c2nc(CN3CCc4cnc(C)nc4C3)no2)c1,0.7919%
19,CN(C)C(=O)NCc1ncn2c1CN(Cc1cccs1)CCC2.O=C(O)C(F)(F)F.O=C(O)C(F)(F)F,0.9692%
20,Cc1cc(N2CCN(C(=O)CCc3scnc3C)CC2)cc(C)n1,13.55%
21,Cc1cccc(CNC2CCN(CCc3ccncc3)CC2)c1C,-28.44%
22,CCOCC1CN(C(=O)C2=CCCC2)Cc2cnn(C)c21 (stereo unspecified),94.04%
23,COc1cc(C)nc(N2CCN(C(=O)c3cc(Cl)c[nH]3)CC2)n1,7.277%
24,Cc1cc(C(=O)N2CCc3c(CN(C)C(C)C)n[nH]c3C2)[nH]n1,101.7%

row,Structure (SMILES),Percent Effect
1,CS(=O)(=O)CC(=O)N1C[C@@H]2COC[C@]2(c2nnc(C3CC3)o2)C1,-25.79%
2,CC(C)OC(=O)CCNC(=O)Nc1cccc2ncccc12,-2.669%
3,CC(C)Cc1noc(CN2CCN(C(=O)c3cccc(F)c3)CC2)n1,1.261%
4,CC1(C)CC(C(=O)N2CCC3(CCC(=O)N(C4CC4)C3)CC2)CCO1 (stereo unspecified),-18.18%
5,O=C(CCC1CCCN(S(=O)(=O)C2CC2)C1)Nc1ccc(Cl)cc1 (stereo unspecified),0.5143%
6,CCOCc1nc2c(c(N3CC=CC3)n1)CCN(C1CCOCC1)CC2,-25.57%
7,CCS(=O)(=O)N1CCN(C(=O)C(C)C)CC2(CC(=O)N(C)C2)C1 (stereo unspecified),-2.529%
8,O=C(NC1CC1)C1(Cc2cc(-c3ccc(F)cc3F)no2)CCOCC1,116.7%
9,CC1CCN(S(=O)(=O)c2cccn(CC(=O)N3CCOCC3)c2=O)CC1,5.887%
10,O=C(c1ccco1)N1C(CO)[C@]2(O)CC[C@H]1CC2 (stereo partly specified),85.33%
11,CN1CCN(CCCNC(=O)c2cc(Cl)c3c(c2)OCO3)CC1,11.84%
12,Cc1noc(C)c1CNC(=O)N1CCC(NS(C)(=O)=O)CC1,-20.1%
13,Cc1cc(CN(C)C(=O)NCc2ccnc(OC3CCCC3)c2)no1,7.98%
14,O=c1c2ccc(C(F)(F)F)cc2ncn1CCCN1CCCCC1CO (stereo unspecified),127.8%
15,CC(C)n1nc2c(cc1=O)CN(CC(=O)N(C)c1nccs1)CC2,-24.74%
16,O=C1OCCN1CCc1nc(-c2cc3c4c(c2)CC(=O)N4CCC3)cs1,-4.599%
17,CNC(=O)COc1ccc(CNc2c(Cl)cccc2C#N)cc1,-7.522%
18,COc1cc(C(=O)N2Cc3cnc(C(C)(C)C)nc3C2)ccn1,-33.89%
19,c1cc(C2CCN(c3cnccn3)CC2)ncn1,111.8%
20,COc1c(C2CCCN2C(=O)c2cc(C3CC3)on2)c(C)nn1C (stereo unspecified),-11.04%
21,COC(=O)C(NC(=O)c1ccc(NC2CC2)nc1)c1ccccc1 (stereo unspecified),-0.3075%
22,COc1ccc(C)cc1-c1[nH]c2ccccc2c1C(=O)O,86.15%
23,CSCCCN1CCC[C@]2(C(=O)O)CN(c3cnccn3)CC[C@@H]12,-18.46%
24,CN(C)C(=O)CCNC(=O)c1cnc(-c2ccccc2)nc1,-4.598%

row,Structure (SMILES),Percent Effect
1,Cc1[nH]ncc1C(C)NCc1ccc(F)cc1 (stereo unspecified),-5.411%
2,O=C(CC1CC1)N1CCC2(CCCN(CCOc3ccccc3)C2)C1.O=C(O)C(F)(F)F (stereo unspecified),117.3%
3,O=C(NS(=O)(=O)c1ccc(F)cc1)C1CCOc2ccccc21 (stereo unspecified),-10.91%
4,Cn1ccnc1CN1CCCN(C(=O)c2ccc3[nH]nnc3c2)CC1,102.4%
5,CC1CCCN(C(=O)c2csc(S(N)(=O)=O)c2)CC1 (stereo unspecified),-10.27%
6,O=C(O)c1cc(S(=O)(=O)Nc2ccc(Cl)cc2)cc2c1OCCO2,-1.351%
7,O=S(=O)(CCN1CCCCC1Cn1cncn1)c1ccccc1 (stereo unspecified),104.1%
8,CC(=O)NCCC1CCCCN1S(=O)(=O)c1ccc2ccccc2c1 (stereo unspecified),104.3%
9,CCN1C[C@H]2CCN(C(=O)c3cc[nH]n3)CC[C@H]2S1(=O)=O,7.026%
10,CCN(C(=O)NCCc1ccccc1Cl)C(C)CS(C)(=O)=O (stereo unspecified),-2.563%
11,COCCN(C)CCN1CC2(CCN(C3CCOC3)CC2)OC1=O (stereo unspecified),-5.724%
12,N#Cc1cnn(CCN2CCOC(CNc3cccnn3)C2)c1 (stereo unspecified),-39.45%
13,Cc1c[nH]c(C2CCCN2C(=O)CCc2c(C)n[nH]c2C)n1 (stereo unspecified),109.7%
14,Cc1cccc(-c2nc(CNC3CCc4nc(C)nn4C3)no2)c1 (stereo unspecified),111%
15,CN(C)c1cc(CNC(=O)Nc2ccc(S(C)(=O)=O)nc2)ccn1,-6.104%
16,COCC(=O)N1CCC(Nc2ccnc3ccc(Cl)cc23)CC1,-6.533%
17,COc1c(CNCc2cccc(CS(C)(=O)=O)c2)c(C)nn1C,-2.544%
18,COc1cccc(CC2CCCN2CCCO)c1 (stereo unspecified),13.01%
19,CCn1cc(CN2CCC(C3CCN(C)CC3)CC2)cc1C#N,8.542%
20,Cc1nnc2n1CCN(Cc1csc(-c3ccsc3)n1)C2,121.4%
21,Cc1nc2cc(OCc3nc(C(=O)NC(C)(CO)CO)co3)ccc2s1,17.49%
22,O=C(Cc1ccccc1F)NCC1CCN(CCN2CCOCC2)C1 (stereo unspecified),8.19%
23,Cn1ccnc1C1CCN(C(=O)COCC(F)(F)C(F)F)CC1,-2.138%
24,CNc1cncc(C2CCCN2C(=O)c2ccc3nc(C)[nH]c3c2)n1 (stereo unspecified),94.32%

row,Structure (SMILES),Percent Effect
1,CCc1ccc(C(NCC(N)=O)C(C)(C)C)o1 (stereo unspecified),-15.62%
2,NC(=O)c1cccc(OCC(=O)N2CCCC(n3cccn3)C2)c1 (stereo unspecified),-3.677%
3,O=C(O)C(F)(F)F.O=S(=O)(C1CC1)N1C[C@@H]2CN(Cc3cccs3)CCO[C@@H]2C1,9.308%
4,Cl.Cl.O=C(NCc1cncc2c1CCN(Cc1cccc(F)c1)C2)C1CC1,1.539%
5,O=C1CCC2(CCCN(c3ncc(F)cn3)CC2)N1CC1CC1 (stereo unspecified),-5.991%
6,CCCc1nnc(N2CCN(Cc3ccccc3OC)CC2)o1,96.58%
7,O=C(CCNC(=O)c1cccc(OC(F)F)c1)Nc1cccnc1,104.3%
8,CC(C)(C)OC(=O)NCC1CCN(C(=O)c2ccccc2O)CC1,15.84%
9,COc1ccc(CCN2CCCC(CN(C)Cc3ccc(C)o3)C2)cc1 (stereo unspecified),-2.586%
10,Cc1cc(-c2cnc(NC3CC3)nc2-c2ccoc2C)on1,65.28%
11,Cc1cccc2ncnc(N3CCOC(C)C3)c12 (stereo unspecified),0.1008%
12,Cc1cc(C(=O)N(C)Cc2nc(-c3ccccn3)no2)c(C)o1,-5.968%
13,c1ccc2sc(N3CCOC(Cn4cccn4)C3)nc2c1 (stereo unspecified),4.7%
14,CN(C)S(=O)(=O)N1C[C@H]2CCC[C@@]2(COCC2CC2)C1,-7.001%
15,CC(=O)NCCNc1nccc(CCC(F)(F)F)n1,-2.049%
16,CN(C1CCCC1)C(C)(C)C(=O)NCCNC(N)=O,-0.4481%
17,CC1CCC(O)(CN2CCN(CCNC(=O)C3CCC3)CC2)CC1 (stereo unspecified),8.242%
18,CCN1N=C(C(=O)N2CCCC(c3noc(C)n3)C2)CCC1=O (stereo unspecified),-1.234%
19,Cc1nc(C)n(CC2CCCCN2CCC(=O)Nc2cc(C)on2)n1 (stereo unspecified),5.676%
20,COc1c(Cl)cc(C(=O)NCCNc2ncccn2)cc1Cl,11.68%
21,CCn1cc(CN2CCC(NS(C)(=O)=O)CC2)cc1C#N,-7.298%
22,CCN(CC)Cc1ccccc1NC(=O)N(C)Cc1ccccc1O,-1.773%
23,CC(O)CN1CCc2onc(C(c3ccccc3)c3ccccc3)c2C1 (stereo unspecified),-15.19%
24,CCOCC1c2c(ncn2C(C)C)CCN1C(=O)CC (stereo unspecified),-9.692%
